Compounds with a hit are over-represented: about 7.5% of the library has one in this group of screens.
NPC1 promoter act – activates the NPC1 promoter. Huh7 NPC1 promoter luciferase reporter, 24 h. Potency, µM (highest dose often 9.22 µM), actives largely listed as activators. actives 2.4% (n = 320,000); further: nearly all actives have a fitted effect of over 60% in size
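NPC1 promoter–luciferase Huh7 cells; 24 h compound; luminescence.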
FLuc modulator – firefly luciferase modulation, counter-screen for miR-21 project | AID 588342 | Potency, µM (doses to about 57.5 µM), hits mostly inhibitors | purified FLuc, Km substrates, luminescence inhibition | P08659 | actives 6.9% (n = 360,000); further: nearly all actives have a fitted effect of over 55% in size
Target sequence (P08659 whole entry, looked up): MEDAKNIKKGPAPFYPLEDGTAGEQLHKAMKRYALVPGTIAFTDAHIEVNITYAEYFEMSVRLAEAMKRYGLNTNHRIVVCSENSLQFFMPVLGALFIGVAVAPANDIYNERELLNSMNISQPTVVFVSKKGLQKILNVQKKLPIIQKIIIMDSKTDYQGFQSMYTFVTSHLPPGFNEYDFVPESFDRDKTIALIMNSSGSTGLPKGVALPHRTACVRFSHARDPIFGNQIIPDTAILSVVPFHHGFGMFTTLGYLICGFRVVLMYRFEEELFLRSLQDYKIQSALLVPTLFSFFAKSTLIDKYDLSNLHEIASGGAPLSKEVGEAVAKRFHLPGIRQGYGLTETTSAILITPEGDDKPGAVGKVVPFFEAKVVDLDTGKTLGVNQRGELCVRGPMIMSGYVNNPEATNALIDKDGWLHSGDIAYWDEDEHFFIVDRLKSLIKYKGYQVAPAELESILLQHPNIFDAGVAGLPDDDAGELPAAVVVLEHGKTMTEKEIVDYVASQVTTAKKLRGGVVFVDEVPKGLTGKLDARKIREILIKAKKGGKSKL
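Biochemical qHTS of compounds, final roughly 60 µM downward over six points, against 10 nM purified firefly luciferase using Km concentrations of substrates (10 uM D-luciferin, 10 uM ATP) in Tris acetate pH 7.5 buffer; luminescence output.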
ELG1 genotoxic – induces genotoxicity in HEK293T cells with luciferase-tagged ELG1 | HEK293T ELG1-luciferase reporter, luminescence, 16 h | Potency, µM (top dose mostly 46 µM), usual class: activators | actives 1.3% (n = 330,000); further: nearly all actives have a fitted effect of over 60% in size
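After overnight (16 hr) compound treatment at 37 °C, ELG1-luciferase HEK293T cells were lysed with ONE-Glo; luminescence quantified 30 min later at room temperature.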
Rab9 promoter act – activators of Rab9 promoter; actives 2.8% (n = 320,000); Huh7 Rab9 promoter-luciferase reporter, luminescence, 24 h; AID 485297; Potency, µM (top dose mostly 9.22 µM), most hits filed as activators; further: nearly all actives have a fitted effect of over 60% in size
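Cell-based reporter: Huh7 stable for Rab9 promoter-driven luciferase, plated in reduced-serum medium with 10% FBS at 1500 cells/well, compound-treated 24 h at 37 °C, luminescence read after 10 min reagent.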
KinaseGlo FLuc – Kinase-Glo luciferase inhibition (counter-screen) | Q27757 | Potency, µM (highest dose often 38.3 µM), actives largely listed as inhibitors | actives 0.28% (n = 200,000) | Kinase-Glo luciferase, ATP luminescence, 8 min; further: nearly all actives have a fitted effect of over 60% in size
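Substrate mix (final 50 mM imidazole pH 7.2, 50 mM KCl, 7 mM MgCl2, 10 uM ATP, 0.01% Tween 20, 0.05% BSA) plus pin-tool compound, then Kinase-Glo detection mix; 8 min ambient, luminescence read.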
SMN2 splice enh – enhancers of SMN2 splice variant expression; AID 1458; Potency, µM (highest dose often 46.1 µM), hits mostly activators; actives 2.8% (n = 210,000); HEK293 SMN2-luciferase splicing reporter, luminescence, 30-36 h; further: nearly all actives have a fitted effect of over 55% in size
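qHTS luciferase splicing reporter: luminescence rises when SMN2 exon 7 is included in transfected HEK293 cells. Compound exposure lasted 30-36 h at 37C, with 4.5 mM final sodium butyrate as control, followed by a ONE-Glo read.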
Numbers stand for hits; n = inactive; u = inconclusive; x = no result given; [ ] = dose if it differs, or a comment. The call rests on the fitted dose curve; in most records, active means well fitted curve in the direction sought with a large enough effect; inconclusive means small, poorly fitted or top-dose-only effect, or another doubt; inactive means no such curve, though single readings can be large; an effect the other way counts as inactive or inconclusive.

SMILES	NPC1 promoter act	FLuc modulator	ELG1 genotoxic	Rab9 promoter act	KinaseGlo FLuc	SMN2 splice enh
CCCCOc1ccc(CNC(=O)c2cnc3sc(N4CCCC4)nn3c2=O)cc1	x	n	x	x	x	x
Cc1ccc(C(=O)/C=C/Nc2ccc([N+](=O)[O-])cc2Br)cc1	0.45µM	0.34µM	u	0.45µM	n	u
O=C(Nc1ccccc1Cl)c1ccccc1	n	n	u	n	n	n
CCOc1ccc(-c2ccc(NS(=O)(=O)c3cc(C)c(C)cc3C)cc2)nn1	x	n	x	x	x	x
O=C(Cn1c2ncccc2c(=O)n1-c1ccccc1)Nc1cccc(C(F)(F)F)c1	x	n	x	x	x	x
Cc1cccc(C(C)C)c1NC(=O)C(C)OC(=O)Cc1n[nH]c(=O)c2ccccc12 (centres undefined)	n	n	n	n	x	x
C[C@H](CO)N1C[C@H](C)[C@@H](CN(C)Cc2ccc(Cl)c(Cl)c2)Oc2c(NS(=O)(=O)c3cccs3)cccc2C1=O	x	x	n	x	x	x
CCOc1ccc(-c2nc(SCC(=O)Nc3ccc4c(c3)OCCO4)c(-c3ccc(F)cc3)[nH]2)cc1	x	n	x	x	x	n
COC(=O)CC1C(=O)NCCN1C(=O)CSc1nnc(Nc2ccc(OC)cc2)s1 (centres undefined)	n	21.3µM	n	n	u	x
O=C(Nc1ccncc1)c1ccc2ncsc2c1	n	n	u	n	x	x
O=C(CCc1ccccc1)Nc1ccc2ccccc2n1	3.2µM	6.7µM	u	1.1µM	n	13µM
COC(=O)c1ccc(-c2ccc(/C=N/NC(=O)CC3(C)OCCCO3)o2)cc1	u	u	n	u	n	11µM
Cc1nnc(NC(=O)CSCc2cc(=O)c3ccc(C)c(C)c3[nH]2)s1	x	n	x	x	x	x
O=C(N/N=C/c1ccc(F)cc1)c1ccc(Br)cc1	n	9.5µM	n	n	n	n
CSc1ccc(CCNC(=O)c2ccc3c(c2)nc2n3CCCCC2)cc1	x	24µM	x	x	x	x
COc1cc(-c2[nH]ncc2CN2CCSCC2)cc(OC)c1OC	n	n	18.3µM	n	x	x
O=C(COC(=O)c1cccc(S(=O)(=O)N2CCOCC2)c1)c1ccccc1	n	13µM	n	n	x	x
CCOc1ccc(/C=C\C(C)=N\O)cc1	2µM	8.49µM	10.3µM	2.24µM	n	15.8µM
CCN(CC)CCCNC(=O)c1ccc2c3n(nc2c1)-c1ccc(Cl)cc1CO3	u	u	u	0.891µM	x	x
Cc1ccc(-n2nc(C)c3c2OC(N)=C(C#N)C3c2ccco2)cc1 (centres undefined)	n	1.69µM	n	n	n	n
Cc1ccc(S(=O)(=O)N2CCCCC2)cc1C(=O)NCCCN1CCOCC1	n	n	n	n	x	x
O=C(NCCc1ccccc1)c1nnc(Cc2cccc(F)c2)o1	x	n	x	x	x	x
CCOC(=O)C1=C(C)N(C)C(=O)NC1c1c(O)ccc2ccccc12 (centres undefined)	n	n	n	n	x	x
Cc1noc(C)c1C(=O)N1CCC2(CCN(Cc3ccccc3)CC2)CC1	x	x	x	x	n	n
Cn1cccc1C(=O)NNC(=O)COc1ccccc1Cl	n	15µM	n	n	x	x
SMILES	NPC1 promoter act	FLuc modulator	ELG1 genotoxic	Rab9 promoter act	KinaseGlo FLuc	SMN2 splice enh
CC(=O)NS(=O)(=O)c1ccc(NC(=O)c2cc(-c3ccc(C)c(C)c3)nc3ccccc23)cc1	n	1.3µM	n	n	n	n
COc1cccc(/C=N/NC(=O)CN(C)S(=O)(=O)c2ccccc2)c1OC	n	21µM	n	n	x	x
Cc1ccc(N=C2NC(=O)/C(=C/c3cccn3C)S2)cc1	u	3.4µM	23µM	u	x	x
Cc1cc(NC(=O)C(C)(C)Oc2ccc(Cl)cc2)cc(-c2nc3ncccc3o2)c1O	x	n	x	x	x	n
COC(=O)CCNC(=O)c1ccc2nc(Cc3ccc(OC)c(OC)c3)oc2c1	u	17µM	n	u	x	x
CC(=O)Nc1nnc(COc2ccc(Cl)cc2)s1	3.2µM	15µM	15µM	3.5µM	n	11µM
O=C(Nc1ccc2ccccc2n1)c1ccccc1Br	u	3.4µM	u	3.5µM	x	x
COc1ccc(CNC(=O)c2ccc(NC(=O)N3CCSc4ncccc43)cc2)c(OC)c1	x	n	x	x	x	x
CN(Cc1nc2ccccc2n1C)c1ccccc1	n	n	n	n	x	x
CCCc1nnc(NC(=O)c2c(O)c3c([nH]c2=O)CCCC3)s1	n	n	n	u	n	n
CC1(CC(=O)N/N=C/c2ccc(-c3ccc(Cl)cc3)o2)OCCO1	n	3.4µM	n	n	n	n
CN(C)c1ccc(-c2nnc(-c3cccs3)o2)cc1	0.5µM	0.76µM	u	0.32µM	n	2.2µM
Cc1cccc(NS(=O)(=O)c2ccc3c(c2)n(C)c(=O)n3C)c1C	x	n	x	x	x	x
CCc1ccc(S(=O)(=O)/N=C2\C=C(NS(=O)(=O)c3ccccc3)C(=O)c3ccccc32)cc1	n	15.1µM	u	n	x	x
Cc1ncoc1C(=O)Nc1ccc(Oc2ccccc2)cc1	u	15µM	n	u	n	n
O=C(NCC1CCCO1)c1cccc2ccccc12 (centres undefined)	n	n	n	n	x	x
c1ccc(-c2nc3ccccc3[nH]2)cc1	3.5µM	7.6µM	u	1.6µM	x	x
O=C(COc1ccc2ccccc2c1)Nc1ccc(Br)cc1C(=O)O	n	u	n	n	x	x
Cc1ccc(CSc2nc3ccncc3n2Cc2nc(-c3ccccc3C)oc2C)cc1	x	4.8µM	x	x	x	u
CCc1ccc(-c2nc(-c3ccncc3)no2)cc1	0.355µM	0.675µM	0.731µM	u	n	7.94µM
Cc1cc(NC(=O)c2ccc3c(c2)N(Cc2cccc(Cl)c2)C(=O)c2ccccc2S3(=O)=O)ccc1Br	x	n	x	x	x	n
COc1ccc(NC(=O)CCCc2ccc(OC)c(C)c2)cc1	n	n	n	n	x	x
CCSc1nc2ccccc2c(=O)n1CCc1ccc(OC)c(OC)c1	n	n	n	n	x	x
O=C(CCOc1ccccc1)Nc1ccc(Br)cc1	u	u	n	3.16µM	x	x
CCOc1ccc(/C=N/NC(=O)Nc2ccccc2)cc1	u	3.01µM	7.3µM	2.24µM	n	5.01µM
SMILES	NPC1 promoter act	FLuc modulator	ELG1 genotoxic	Rab9 promoter act	KinaseGlo FLuc	SMN2 splice enh
Brc1ccc(-c2nc(-c3ccncc3)no2)o1	u	u	18µM	u	n	u
Cc1ccc(N/N=C(\C#N)C(=N)N2CCOCC2)cc1	u	u	u	u	n	u
Cc1ccc(C)c(N=Nc2nc3ccccc3n2C)c1	3.16µM	0.953µM	u	2µM	u	u
O=c1cc(CO)occ1O	x	x	x	x	n	x
CN(CC(=O)Nc1cccc(F)c1)C(=O)COc1cccc2c1OC(C)(C)C2	n	n	n	n	x	x
CC(C)NC(=O)CN1C(=O)c2cccc3cccc1c23	n	n	n	n	x	x
CS(=O)(=O)Nc1ccccc1C(=O)NC1CC2CCC1C2 (centres undefined)	n	n	n	n	n	n
Fc1ccc(Nc2ncnc3c2nc2n3CCCCC2)c(F)c1	x	21.3µM	x	x	x	x
